An excerpt weighted towards active compounds, which were near 3.8% of everything screened.
HT1080 IDH1KD tx – qHTS for induction of synthetic lethality in tumor cells producing 2HG: qHTS for the HT-1080-IDH1KD cell line; AID 686971, 2013; actives 2% (n = 360,000); HT-1080 IDH1 knockdown viability, ATP luminescence, 48 h; Potency, µM (top dose mostly 46.1 µM), for the others: at the top dose activity, negative = toxicity, usual class: cytotoxic;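 note: 0% = DMSO wells and -100% = cell-free medium wells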
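Luminescent ATP read-out (CellTiter-Glo, 10 min at room temperature) after 48 h compound exposure at 37 °C gave viability of IDH1-knockdown HT-1080 cells. Activity was normalised to DMSO and cell-free wells, then fitted as concentration-response curves.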
HepG2 tox – qHTS for Inhibitors of TGF-b: Cytotox Counterscreen. AID 588856, 2011. HepG2 CAGA-GFP viability, ATP luminescence, 18 h. actives 0.76% (n = 410,000). Potency, µM (top dose mostly 46.1 µM), inactives show top-dose activity change, negative = cytotoxicity, most hits filed as cytotoxic
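HepG2 CAGA-GFP cells (1000/well, DMEM with 1% FBS) received compound, then TGF-beta at 500 pg/mL final, and were incubated 18 hours at 37 degrees C. Viability was read by CellTiter-Glo luminescence. Media-only wells were set as complete cell-killing and DMSO as no toxicity.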
TGFb SMAD3 inh – qHTS for Inhibitors of TGF-b; HepG2 CAGA-GFP TGF-b/SMAD3 reporter, GFP fluorescence, 18 h; TGF-beta stimulated, 500 pg/mL final; Potency, µM (highest dose often 46.1 µM), for inactives: at the highest dose activity, negative = inhibition, usual class: inhibitors; actives 1.2% (n = 410,000); note: % is set by controls: 0 for no effect and ±100 for the full control effect; nearly all actives have a fitted effect of over 65% in size
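Smad-responsive CAGA-GFP expression was quantified in HEPG2 cells exposed to compounds and 500 pg/mL final TGF-beta for 18 h at 37 degrees C; unstimulated wells defined full inhibition.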
HT1080-NT tox – qHTS for induction of synthetic lethality in tumor cells producing 2HG: qHTS for the HT-1080-NT fibrosarcoma cell line; HT-1080-NT fibrosarcoma viability, CellTiter-Glo ATP luminescence, 48 h; Potency, µM (highest dose often 46.1 µM), for inactives: at the highest dose activity, negative = less viability, hits mostly cytotoxic; actives 1.6% (n = 360,000); AID 686970, 2013;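 note: NT is the 2HG producing partner of a matched IDH1 knockdown line; 0% = DMSO-treated cells and -100% = media-only wells without cells; nearly all actives have a fitted effect of over 55% in size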
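HT-1080-NT fibrosarcoma cells (2HG-overproducing), 750 cells/well in RPMI with 5% FBS, dosed after 2 h and incubated 48 h at 37C. CellTiter-Glo luminescence normalized to DMSO and no-cell wells; concentration-response curves fitted and classed.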
ATXN2 expr inh – Primary qHTS for Inhibitors of ATXN expression; HEK-293 ATXN2-luciferase reporter, luminescence, 24 h; AID 1745845, 2022; actives 0.72% (n = 360,000); Potency, µM (series often up to 57 µM), without a hit: at the top dose activity change, negative = inhibition, usual class: inhibitors; note: % is set by controls: 0 for no effect and ±100 for the full control effect; nearly all actives have a fitted effect of over 55% in size
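qHTS (up to 57 uM final) was run with 24 h compound exposure of reporter cells at 37 °C. Each well was multiplexed: SteadyGlo luminescence measured ATXN2-luciferase expression after a fluorogenic Gly-Phe-AFC viability readout (25 uM final).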
S2 tox – Viability Counterscreen for Primary qHTS for Inhibitors of ATXN expression; actives 0.49% (n = 400,000); Potency, µM (highest dose often 56.7 µM), actives largely listed as cytotoxic; S2 cells (HEK-293 line with an ATXN2-luciferase reporter) viability, CellTiter-Fluor protease fluorescence, 24 h; note: nearly all actives have a fitted effect of over 40% in size
* = called active by the depositor. Calls come from the whole dose curve; as a rule, active = well fitted curve in the direction sought with a large enough effect; inconclusive = small, poorly fitted or top-dose-only effect, or another doubt; inactive = no such curve, though single readings can be large; an effect the other way counts as inactive or inconclusive. Potency is the fitted concentration of half-maximal effect.

What do the screens show for `O=C(Cn1cc(SCc2ccccc2Cl)c2ccccc21)N1CCCCCC1`?
HepG2 tox: -18%; TGFb SMAD3 inh: 0%

How did O=C(c1ccc(CS(=O)c2ccccc2Cl)o1)N1CCN(c2ccccn2)CC1 (stereo not drawn) do in these assays?
HT1080 IDH1KD tx: 7.3µM*; HepG2 tox: 2%; TGFb SMAD3 inh: 15%; HT1080-NT tox: inconclusive; S2 tox: inactive

Results for Cc1ccccc1-c1ccc(CN2CCc3nnc(C(NS(C)(=O)=O)C(C)C)n3CC2)cc1 (stereo not drawn) ?
S2 tox: inactive

Results for C/C(=N\NC(=O)C(C)n1nc(C)c([N+](=O)[O-])c1C)c1ccccc1O (stereo not drawn) ?
HT1080 IDH1KD tx: 9.2µM*; HepG2 tox: -20%; TGFb SMAD3 inh: inconclusive; HT1080-NT tox: inconclusive; ATXN2 expr inh: 16µM*; S2 tox: inactive

Results for CCOC(=O)C1(CCc2ccccc2)CCN(Cc2c(O)cccc2OC)CC1 ?
HT1080 IDH1KD tx: 33µM*; HepG2 tox: -52%; TGFb SMAD3 inh: inconclusive; HT1080-NT tox: inconclusive; ATXN2 expr inh: -30%; S2 tox: inactive

What do the screens show for `CC(C)(C)C1CCc2c(sc(NC(=O)c3cc4ccccc4c(=O)o3)c2C(N)=O)C1` (stereo not drawn)?
HepG2 tox: -2%; TGFb SMAD3 inh: -8%; ATXN2 expr inh: 16%; S2 tox: inactive

What do the screens show for `Cc1cc(S(=O)(=O)NC2CCN(Cc3ccccc3)CC2)c(C)cc1Cl`?
HT1080 IDH1KD tx: 21µM*; HepG2 tox: -62%; TGFb SMAD3 inh: inconclusive; HT1080-NT tox: inconclusive; ATXN2 expr inh: -9%; S2 tox: inactive

How did CCCn1c(SCC(=O)N2N=C3/C(=C/c4ccc(OC)cc4)CCCC3C2c2ccc(OC)cc2)n[nH]c1=O (stereo not drawn) do in these assays?
HT1080 IDH1KD tx: 12µM*; HepG2 tox: -65%; TGFb SMAD3 inh: 13µM*; HT1080-NT tox: 7.3µM*; ATXN2 expr inh: inconclusive

Results for CC(C)COC(=O)c1cccc2c1-c1ccccc1/C2=N\O ?
HT1080 IDH1KD tx: inconclusive; HepG2 tox: -100%; TGFb SMAD3 inh: 14µM*; HT1080-NT tox: inconclusive; ATXN2 expr inh: 4%; S2 tox: inconclusive

How did Cc1cc(C(=O)N/N=C/c2c3ccccc3cc3ccccc23)n[nH]1 do in these assays?
HT1080 IDH1KD tx: 16µM*; HepG2 tox: -46%; TGFb SMAD3 inh: inconclusive; HT1080-NT tox: inconclusive; ATXN2 expr inh: -18%; S2 tox: inconclusive

What do the screens show for `O=C(/C=C/c1ccc([N+](=O)[O-])s1)N1CCN(c2ccccc2)CC1`?
HT1080 IDH1KD tx: 0%; HepG2 tox: -58%; TGFb SMAD3 inh: inconclusive; HT1080-NT tox: -1%; S2 tox: inconclusive

Results for COc1cccc(OCc2nc3ccccc3n2Cc2ccccc2)c1 ?
HepG2 tox: -55%; TGFb SMAD3 inh: inconclusive; ATXN2 expr inh: 33%; S2 tox: inactive

What do the screens show for `Cc1ccc(C(=O)C(c2ccccc2)N2Cc3ccccc3C2=N)cc1` (stereo not drawn)?
HT1080 IDH1KD tx: inconclusive; HepG2 tox: -53%; TGFb SMAD3 inh: inconclusive; HT1080-NT tox: inconclusive; ATXN2 expr inh: 0%; S2 tox: 14µM*

What do the screens show for `CN(C)CCCN(C(=O)c1ccco1)c1nc2ccc(Cl)cc2s1`?
HT1080 IDH1KD tx: 18µM*; HepG2 tox: -32%; TGFb SMAD3 inh: inconclusive; HT1080-NT tox: inconclusive; ATXN2 expr inh: inconclusive

What do the screens show for `CCC1CN(C(=O)N2CCC(C(=O)NCc3cccc(C)c3)CC2)c2ccccc2O1` (stereo not drawn)?
HepG2 tox: -2%; TGFb SMAD3 inh: -11%

Results for CCN(CC)CCCN(C(=O)c1ccco1)c1nc(-c2ccc(Cl)cc2)cs1 ?
HT1080 IDH1KD tx: 15µM*; HepG2 tox: -66%; TGFb SMAD3 inh: inconclusive; HT1080-NT tox: 23µM*; ATXN2 expr inh: 0%; S2 tox: inactive

What do the screens show for `CCC1(C2CCN(Cc3ccc(OC)cc3)CC2)NC(=O)N(CC2COc3ccccc3O2)C1=O` (stereo not drawn)?
S2 tox: inactive

What do the screens show for `c1ccc2nc(-c3nc4ccccc4o3)ccc2c1`?
HT1080 IDH1KD tx: 13µM*; HepG2 tox: -80%; TGFb SMAD3 inh: inconclusive; HT1080-NT tox: 10µM*; ATXN2 expr inh: inconclusive; S2 tox: inactive

How did Cc1c(N/N=C(\C#N)C(=O)c2ccccc2)c(=O)n(-c2ccccc2)n1C do in these assays?
HT1080 IDH1KD tx: inconclusive; HepG2 tox: 0%; TGFb SMAD3 inh: 1%; HT1080-NT tox: -22%; ATXN2 expr inh: 14µM*; S2 tox: inconclusive

Results for COc1ccc(NC(=O)CC2C(=O)N(Cc3ccccc3)C(=S)N2CCN2CCOCC2)cc1 (stereo not drawn) ?
HT1080 IDH1KD tx: -13%; HepG2 tox: -11%; TGFb SMAD3 inh: -7%; HT1080-NT tox: -13%; ATXN2 expr inh: -24%; S2 tox: inactive

How did CN(C)c1ccc(/C=C2\C=Cc3ccccc32)cc1N do in these assays?
HepG2 tox: -35%; TGFb SMAD3 inh: -20%

How did COc1ccc(-n2nnnc2S(=O)(=O)Cc2ccc(C(=O)O)cc2)cc1 do in these assays?
HT1080 IDH1KD tx: 7.9µM*; HepG2 tox: -6%; TGFb SMAD3 inh: -17%; HT1080-NT tox: 14µM*; ATXN2 expr inh: inconclusive; S2 tox: inconclusive

Results for O=C(Nc1ccc2c(c1)OCO2)c1cnn2c(C(F)(F)F)cc(-c3ccco3)nc12 ?
HT1080 IDH1KD tx: 2%; HepG2 tox: 7%; TGFb SMAD3 inh: 4%; HT1080-NT tox: 5%; ATXN2 expr inh: -4%; S2 tox: inactive

What do the screens show for `O=C(c1ccc(Cn2c(=S)[nH]c3ccccc3c2=O)cc1)N1CCN(c2ccccn2)CC1`?
HT1080 IDH1KD tx: -20%; HepG2 tox: -17%; TGFb SMAD3 inh: inconclusive; HT1080-NT tox: inconclusive; ATXN2 expr inh: 16µM*; S2 tox: inactive

How did CC(C)c1ccc(C2c3c(-c4ccccc4O)n[nH]c3C(=O)N2CCc2ccccc2)cc1 (stereo not drawn) do in these assays?
HepG2 tox: -30%; TGFb SMAD3 inh: -11%

How did O=C(C[n+]1cccc(Br)c1)c1ccc(O)c(O)c1 do in these assays?
HepG2 tox: -22%; TGFb SMAD3 inh: 0%

Results for CC(=O)OCC1OC(n2cc(F)c(=O)[nH]c2=O)C(OC(C)=O)C1OC(C)=O (stereo not drawn) ?
HT1080 IDH1KD tx: inconclusive; HepG2 tox: -9%; TGFb SMAD3 inh: inconclusive; HT1080-NT tox: 3%; S2 tox: inactive

Bioassay records: PubChem, National Center for Advancing Translational Sciences (NCATS)
